This is part of a sample that, as a whole, favours compounds with a hit. Of some 83,000 tested, about 20% had one in any assay.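 Step 1: grow cells in 96-well plates. Step 2: add test compound at a single concentration. Step 3: incubate 48 h. Step 4: record percent growth.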 Unmarked numbers belong to inactive results. Activity calls are given as the source filed them. How the source made its calls: active means growth percent below 10; inactive means the rest.
What was measured:
Assay in all cases: NCI-60 one-dose screen, 48 h (100 = growth as untreated, 0 = no growth, -100 = all killed)
Conditions in all cases: 10 µM unless noted
NCI-H23 lung = system: NCI-H23 lung
NCI-H226 lung = system: NCI-H226 lung
NCI-H322M lung = system: NCI-H322M lung
HOP-62 NSCLC = system: HOP-62 NSCLC
NCI-H460 lung = system: NCI-H460 lung
HOP-92 NSCLC = system: HOP-92 NSCLC
NCI-H522 lung = system: NCI-H522 lung
A549/ATCC NSCLC = system: A549/ATCC NSCLC
786-0 renal = system: 786-0 renal
COLO 205 colon = system: COLO 205 colon

Row | SMILES | growth (NCI-H23 lung) | growth (NCI-H226 lung) | growth (NCI-H322M lung) | growth (HOP-62 NSCLC) | growth (NCI-H460 lung) | growth (HOP-92 NSCLC) | growth (NCI-H522 lung) | growth (A549/ATCC NSCLC) | growth (786-0 renal) | growth (COLO 205 colon)
1 | Cc1cccc(C)c1N=c1oc2ccc(Cl)cc2nc1-c1ccccc1O | 78.6% | 88.1% | 88.6% | 112% | 97.2% | 55.9% | 82.9% | 96.7% | 90% | 89.7%
2 | CCCCCCOc1ccc(/C=N/Nc2cc(C)nc3ccc(Cl)cc23)cc1 | 68.3% | 87.8% | 14.6% | -51.6% (active) | -80% (active) | 69.5% | -42.9% (active) | -43.1% (active) | -82.2% (active) | -48.4% (active)
3 | C/C(=N\Nc1cc(C)nc2ccc(Br)cc12)c1ccc([N+](=O)[O-])cc1 | 88.4% | 90% | 82.7% | 76.9% | 69.8% | 77% | 76.6% | 78.6% | 10% | 31.8%
4 | N#CC(C#N)=Cc1cc2ccccc2nc1Oc1ccc(C(F)(F)F)cc1 | 81.8% | 77.1% | 99.2% | 93.7% | 97.4% | 48.7% | 91.8% | 99.5% | 98.8% | 101%
5 | COc1ccc(/C=C/c2nc(Nc3ccc(S(=O)(=O)Nc4nc(C)cc(C)n4)cc3)c3ccccc3n2)cc1 | 78.1% | 68.9% | 29% | 75.6% | 63% | 66.4% | 68.5% | 42.2% | 78.8% | 59.8%
6 | CCOC(=O)[C@@H](C)C[C@H](Cc1ccccc1)NC(=O)c1csc([C@@H](C[C@H](C(C)C)N(C)C(=O)[C@@H](NC(=O)[C@H]2C[C@H](O[Si](C)(C)C(C)(C)C)CCN2C)C(C)C)OC(C)=O)n1 | 17.6% [9.25 µM] | -39.2% [9.25 µM] (active) | 25% [9.25 µM] | 0.247% [9.25 µM] (active) | -23.9% [9.25 µM] (active) | -9.53% [9.25 µM] (active) | -46.7% [9.25 µM] (active) | 7.91% [9.25 µM] (active) | -5.36% [9.25 µM] (active) | -72.6% [9.25 µM] (active)
7 | O=C1c2ccc3c4c(ccc(c24)C(=O)N1CCCNCc1ccccc1Cl)C(=O)N(CCCNCc1ccccc1Cl)C3=O | -51.9% (active) | -57.1% (active) | -66.2% (active) | -19.8% (active) | -52.1% (active) | -7.21% (active) | -83.1% (active) | -84.1% (active) | -32.8% (active) | -15.9% (active)
8 | COc1cccc(-c2cc(C(=O)Nc3ccc(/C=C/c4ccc(OC5CCN(C)CC5)cc4)cc3)ccc2OC)c1 | 12.6% | 76.2% | 5.51% (active) | -27.5% (active) | -72.3% (active) | 11% | -46.3% (active) | -34% (active) | -95.2% (active) | 29.1%
9 | CCCCCC(=O)Oc1ccc(/C(=C(\C)c2ccccc2)c2ccc(OCCN3CCCCC3)cc2)cc1 | 74.9% | 93.5% | 83.8% | 87.7% | 82.1% | 91.2% | 70.1% | 77.5% | 69.9% | 34.4%
10 | CN[C@@H](C)C(=O)N[C@H]1CCS[C@H]2CC(C)(C)[C@@H](C(=O)N[C@H]3c4ccccc4C[C@H]3OCC#CC#CCO[C@@H]3Cc4ccccc4[C@@H]3NC(=O)[C@H]3N4C(=O)[C@@H](NC(=O)[C@H](C)NC)CCS[C@H]4CC3(C)C)N2C1=O | 57.6% | 129% | 92.4% | 66.8% | 114% | 79.4% | 56.9% | 95.3% | 99.2% | 103%
11 | CC(c1ccccc1)C(C(=O)c1ccccc1)c1ccccc1 (stereo not given) | 84.6% | 73.5% | 103% | 44.8% | 88.3% | 107% | 68.4% | 80% | 83.5% | 112%
12 | O=[N+]([O-])CC(c1ccccc1)c1c[nH]c2ccccc12 (stereo not given) | 68.5% | 63.6% | 97.6% | 56% | 52.6% | 75.7% | 5.68% (active) | 42.4% | 70% | 54.1%
13 | O=C(N/N=C/c1cc2ccccc2n2nnnc12)Nc1ccccc1 | 100% | 103% | 105% | 100% | 105% | 105% | 93.6% | 97.7% | 91.5% | 108%
14 | N#CC1=C(N)Oc2c(ccc3ccccc23)C1c1ccccc1Cl (stereo not given) | 30.9% | 69.3% | 54.7% | 49.9% | 5.27% (active) | 80.6% | -7.02% (active) | 22.4% | 27.7% | -1.64% (active)
15 | Clc1ccc(-c2ccc(CNCC3CCNCC3)o2)c(-c2ccccc2)c1 | -39.8% (active) | -12.1% (active) | -25.7% (active) | -78.3% (active) | -86.7% (active) | -39.3% (active) | -70.7% (active) | -79.5% (active) | -90.2% (active) | -76.3% (active)
16 | COc1ccc2nc(-c3ccc(-c4noc(-c5cc(OC)c(OC)c(OC)c5)n4)cc3)[nH]c2c1 | 63.8% | 86% | 101% | 76.8% | 56.3% | 76.2% | 74.9% | 45.8% | 77.8% | 78.4%
17 | COc1ccc(C(C)=O)c(OC)c1 | 105% | 95.1% | 124% | 103% | 115% | 75.5% | 89.9% | 105% | 103% | 113%
18 | CC(=O)[C@@H]1CC[C@]2(CO)CC[C@]3(C)[C@H](CC[C@@H]4[C@@]5(C)CCCNC(C)(C)[C@@H]5CC[C@]43C)[C@@H]12 | 94.6% | 107% | 88.8% | 111% | 100% | 88.7% | 91.6% | 112% | 93.6% | 106%
19 | Cc1ccc(NC(C(=O)c2ccccc2)c2ccccc2)cc1 (stereo not given) | 59.5% | 75.3% | 97.3% | 80.2% | 46.9% | 39.8% | 34.4% | 58% | 75.5% | 41.9%
20 | O=C1c2cccc3c(-c4ccc5c(c4)ncn5C4CCCCC4)ccc(c23)C(=O)N1c1nc2ccccc2s1 | 86.4% | 84.1% | 91.7% | 82% | 94.8% | 76% | 78.2% | 100% | 93% | 89.8%
21 | Cc1nn(-c2ccccc2)c(Cl)c1/C=N\N=c1/sc2ccccc2n1C | 100% | 105% | 97.5% | 93.1% | 107% | 84.5% | 97.7% | 85.1% | 92.6% | 109%
22 | Cn1c2ccccc2c2c3c(c4c5ccccc5n(C)c4c21)C(=O)OC3 | 97.6% | 80.9% | 87.6% | 90.8% | 97.6% | 95.6% | 88.8% | 104% | 102% | 107%
23 | Cn1ccnc1C(=O)/C=C/c1ccc(CC(=O)Nc2ccc(Cl)cc2)cc1 | 19.2% | 76.7% | 6.08% (active) | -21.2% (active) | -27.6% (active) | 72% | 6.86% (active) | 6% (active) | 11.3% | 7.39% (active)
24 | COc1ccc(/C=C/c2nc(Nc3ccc(S(=O)(=O)NC(C)=O)cc3)c3ccccc3n2)cc1 | 85.9% | 84% | 38.6% | 81.2% | 64.7% | 67.8% | 76.3% | 42% | 83.6% | 49.7%
25 | COc1ccc(C(=O)Nc2cccc(C3CCc4c(cc(OC)c(OC)c4OC)O3)c2)cc1 (stereo not given) | 58.9% | 30.1% | 75.9% | 39.8% | 25.7% | 61.3% | 42.7% | 43.4% | 68.7% | 67.9%
26 | COc1cccc(/C=N/NC(=O)c2cnn3c2NC(c2ccccc2)C3)c1Oc1ccccc1 (stereo not given) | 95.5% | 97.7% | 102% | 74.3% | 88% | 105% | 54.2% | 73% | 79.8% | 79.6%

Source: PubChem BioAssay (NCI)
